For 22 compounds, efficacy, outcome and AC50 results are on record in PubChem BioAssay (NCATS).

The conditions of assay [1]: Ebola virus entry assay, green fluorescence channel.
The conditions of assay [2]: Ebola virus entry assay, blue channel fluorescence.
The conditions of assay [3]: Ebola virus entry assay, green fluorescence channel. The source holds these as a separate data set.
The conditions of assay [4]: Ebola virus entry assay, ratio channel readout.
For assay [5] the following is noted: Ebola virus entry assay, blue channel fluorescence. This is another data set of the same source.
For assay [6] the following is noted: Ebola virus entry assay, ratio channel.

Structures are written as SMILES. Unmarked numbers belong to inactive results. For part of these data: Results with a measured potency or affinity are listed apart. Activity calls are given as the source filed them.
Throughout, for efficacy: 0% is about no effect.

As to `CN(CCOc1ccc(NS(C)(=O)=O)cc1)CCc1ccc(NS(C)(=O)=O)cc1`, the efficacy in assay [1] was 20.2%. Further, the compound was called inactive in assay [2], in assay [3], in assay [4], in assay [5] and in assay [6].
As a reminder, the AC50 is the concentration giving half of the maximal activity seen. As for `C=C(CC)C(=O)c1ccc(OCC(=O)O)c(Cl)c1Cl`, the efficacy in assay [1] was 39.8%. The compound was classed as inactive in assay [2], in assay [3] and in assay [4]. Also, the half-maximal activity concentration (AC50) is 14.1 µM (active) in assay [5] and 15.8 µM (active) in assay [6].
As to `Cc1ccsc1C(=CCCN1CCC[C@@H](C(=O)O)C1)c1sccc1C`, in assay [1], the efficacy is 57.2%. Further, the compound was classed as inactive in assay [2], in assay [3] and in assay [4]. Further, the concentration at half-maximal activity (AC50) in assay [5] was 35.5 µM (active); in assay [6], 20 µM (active).
As for `CCC(C)(C)C(=O)O[C@H]1C[C@@H](C)C=C2C=C[C@H](C)[C@H](CC[C@@H]3C[C@@H](O)CC(=O)O3)[C@H]21`, the efficacy in assay [1] is 37.4%. Also, the call in assay [2], in assay [3], in assay [4] and in assay [5] was inactive. Moreover, the AC50 in assay [6] was 7.08 µM (active).
On to `NC(=O)NO`, for which the efficacy in assay [1] was 10%. Further, the outcome in assay [2], in assay [3], in assay [4], in assay [5] and in assay [6] was inactive.
Turning to `C=C[C@H]1CN2CC[C@H]1C[C@@H]2[C@@H](O)c1ccnc2ccc(OC)cc12`, in assay [1], the efficacy was 36.3%. Besides, the compound was called inactive in assay [2], in assay [3], in assay [4] and in assay [6]. Further, the half-maximal activity concentration (AC50) in assay [5] is 20 µM (active).
`CCCN1C[C@H](CSC)C[C@@H]2c3cccc4[nH]cc(c34)C[C@H]21`: in assay [1], the efficacy is 14.5%. The outcome in assay [2], in assay [3] and in assay [4] was inactive. Further, the values for the AC50 in assay [5] and in assay [6] were 11.2 µM (active) and 7.94 µM (active), respectively.
For `CN(C)CCc1c[nH]c2ccc(CS(=O)(=O)N3CCCC3)cc12`, the efficacy in assay [1] is -14.5%. For the same compound, the compound was classed as inactive in assay [2], in assay [3], in assay [4], in assay [5] and in assay [6].
Consider `CN(C)CCCN1c2ccccc2Sc2ccc(Cl)cc21`, for which the efficacy in assay [1] was -179%. Also, the AC50 in assay [2] was 10 µM (active); in assay [5], 14.1 µM (active); in assay [6], 3.98 µM (active). Moreover, the call in assay [3] and in assay [4] was inactive.
For the compound `CN1CCN(C(c2ccccc2)c2ccccc2)CC1`, the efficacy in assay [1] is 84.8%. In addition, the call in assay [2], in assay [3] and in assay [4] was inactive. Besides, the AC50 is 28.2 µM (active) in assay [5] and 22.4 µM (active) in assay [6].
As for `CS(=O)(=O)CCNCc1ccc(-c2ccc3ncnc(Nc4ccc(OCc5cccc(F)c5)c(Cl)c4)c3c2)o1`, the efficacy in assay [1] was 108%. The outcome in assay [2], in assay [3] and in assay [4] was inactive. Also, the concentration at half-maximal activity (AC50) was 3.55 µM (active) in assay [5] and 3.98 µM (active) in assay [6].
On to `CC1(C)S[C@@H]2[C@H](NC(=O)Cc3ccccc3)C(=O)N2[C@H]1C(=O)O` (tested in a mixture with another compound), for which the efficacy in assay [1] is -23.1%. For the same compound, the outcome in assay [2], in assay [3], in assay [4], in assay [5] and in assay [6] was inactive.
`COc1cc(C(=O)NCc2ccc(OCCN(C)C)cc2)cc(OC)c1OC`: in assay [1], the efficacy was 33.3%. Also, the call in assay [2], in assay [3], in assay [4], in assay [5] and in assay [6] was inactive.
For the compound `N=C(N)c1ccc(OCCCCCOc2ccc(C(=N)N)cc2)cc1`, the efficacy in assay [1] is 22.7%. In addition, the result in assay [2], in assay [3], in assay [4], in assay [5] and in assay [6] was inactive.
On to `CN(C)CCCN1c2ccccc2CCc2ccc(Cl)cc21`, for which, in assay [1], the efficacy is -191%. Moreover, the concentration at half-maximal activity (AC50) was 7.94 µM (active) in assay [2], 6.31 µM (active) in assay [4], 3.16 µM (active) in assay [5] and 3.16 µM (active) in assay [6]. In addition, the compound was called inactive in assay [3].
With `CC(=O)CCCCn1c(=O)c2c(ncn2C)n(C)c1=O`, the efficacy in assay [1] is -14.2%. Moreover, the call in assay [2], in assay [3], in assay [4], in assay [5] and in assay [6] was inactive.
As for `COc1cc(NC(C)CCCN)c2ncccc2c1` (configuration not stated), the efficacy in assay [1] was -153%. Besides, the compound was called inactive in assay [2], in assay [3] and in assay [4]. Further, the AC50 was 5.01 µM (active) in assay [5] and 3.55 µM (active) in assay [6].
With `COc1cc2c(cc1OC)C(=O)C(CC1CCN(Cc3ccccc3)CC1)C2` (configuration not stated), the efficacy in assay [1] is 108%. Besides, the result in assay [2], in assay [3] and in assay [4] was inactive. The AC50 was 35.5 µM (active) in assay [5] and 22.4 µM (active) in assay [6].
With `CN1CCN(CCCN2c3ccccc3Sc3ccc(Cl)cc32)CC1`, in assay [1], the efficacy was -144%. Further, the compound was called inactive in assay [2], in assay [3] and in assay [4]. The results for the AC50 in assay [5] and in assay [6] were 7.08 µM (active) and 3.98 µM (active), respectively.
For the compound `O=C1Cc2cc(CCN3CCN(c4nsc5ccccc45)CC3)c(Cl)cc2N1`, the efficacy in assay [1] is 34%. For the same compound, the outcome in assay [2], in assay [3] and in assay [4] was inactive. Also, the AC50 is 22.4 µM (active) in assay [5] and 17.8 µM (active) in assay [6].
Regarding `Clc1ccc2c(c1)C(N1CCNCC1)=Nc1ccccc1O2`, the efficacy in assay [1] is 94.9%. Moreover, the AC50 in assay [2] was 14.1 µM (active); in assay [4], 12.6 µM (active); in assay [5], 14.1 µM (active); in assay [6], 10 µM (active). Besides, the result in assay [3] was inactive.
With `Nc1ncn([C@@H]2O[C@H](CO)[C@@H](O)[C@H]2O)c(=O)n1`, the efficacy in assay [1] is -20.9%. Moreover, the call in assay [2], in assay [3], in assay [4], in assay [5] and in assay [6] was inactive.
